# Assay results: the supplement of paper PMC11732987, “Enantioselective OTUD7B fragment discovery through chemoproteomics screening and high-throughput optimisation” (Communications Chemistry, 2025)
# Unmarked numbers belong to inactive results.
# Key:
# Test in all cases: log2 ratio of Biotin-Ahx-Ub-VS probe labelling (fragment/DMSO); higher = less target engagement (more negative = stronger competition), active = hit call of the paper (q ≤ 0.05, log2 ratio ≤ -1)
# Conditions in all cases: compound concentration: 200 uM; treatment time: 3 h
# ALG13 = biological target: T1, ALG13 (UniProt Q9NP73)
# T1 sequence (whole entry): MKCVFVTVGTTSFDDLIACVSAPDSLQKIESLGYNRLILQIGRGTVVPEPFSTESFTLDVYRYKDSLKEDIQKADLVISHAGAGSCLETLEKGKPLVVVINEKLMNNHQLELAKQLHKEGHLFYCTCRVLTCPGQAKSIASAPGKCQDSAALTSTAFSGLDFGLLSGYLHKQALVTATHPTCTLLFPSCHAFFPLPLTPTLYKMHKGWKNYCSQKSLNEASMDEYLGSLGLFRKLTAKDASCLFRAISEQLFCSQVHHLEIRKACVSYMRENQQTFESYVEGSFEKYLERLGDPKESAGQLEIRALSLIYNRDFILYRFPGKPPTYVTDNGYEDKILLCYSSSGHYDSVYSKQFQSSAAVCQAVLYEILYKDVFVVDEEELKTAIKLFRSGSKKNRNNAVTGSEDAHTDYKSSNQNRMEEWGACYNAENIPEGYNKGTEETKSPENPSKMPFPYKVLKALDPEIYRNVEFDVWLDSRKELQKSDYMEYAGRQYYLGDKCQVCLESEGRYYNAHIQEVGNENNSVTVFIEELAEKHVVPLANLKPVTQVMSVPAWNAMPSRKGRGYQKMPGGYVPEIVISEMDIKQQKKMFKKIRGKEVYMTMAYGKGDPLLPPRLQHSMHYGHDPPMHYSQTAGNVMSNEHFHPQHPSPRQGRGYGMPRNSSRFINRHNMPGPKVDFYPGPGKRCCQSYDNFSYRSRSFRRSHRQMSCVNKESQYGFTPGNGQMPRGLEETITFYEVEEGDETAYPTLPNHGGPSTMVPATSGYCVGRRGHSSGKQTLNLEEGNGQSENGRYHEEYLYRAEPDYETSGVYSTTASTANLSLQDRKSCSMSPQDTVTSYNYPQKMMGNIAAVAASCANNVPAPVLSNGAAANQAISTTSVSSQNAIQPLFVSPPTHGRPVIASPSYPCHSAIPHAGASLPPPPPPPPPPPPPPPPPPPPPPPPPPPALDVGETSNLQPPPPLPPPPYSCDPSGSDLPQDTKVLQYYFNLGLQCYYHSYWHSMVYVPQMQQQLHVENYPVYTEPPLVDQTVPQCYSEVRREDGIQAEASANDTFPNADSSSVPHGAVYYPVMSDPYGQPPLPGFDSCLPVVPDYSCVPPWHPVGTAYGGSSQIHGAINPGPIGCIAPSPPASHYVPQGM
# Summary of the method: (§1)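 HEK293T lysate (495 µg per sample, in Tris/CHAPS/IGEPAL buffer with protease inhibitors) was treated in triplicate with fragment at 200 µM or with DMSO for 3 h. It was then treated with Biotin-Ahx-Ub-VS (0.5 µM final) for 1 h. Labelled DUBs were NeutrAvidin-enriched, digested with LysC and trypsin, and run by diaPASEF LC-MS/MS. Spectronaut label-free quantities were global-median-normalised. Values are average log2 ratios fragment/DMSO by unpaired t-test, using proteins with ≥2 unique peptides.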
# ATXN3 = ATXN3 (UniProt P54252)
# Sequence of ATXN3 (P54252 whole entry): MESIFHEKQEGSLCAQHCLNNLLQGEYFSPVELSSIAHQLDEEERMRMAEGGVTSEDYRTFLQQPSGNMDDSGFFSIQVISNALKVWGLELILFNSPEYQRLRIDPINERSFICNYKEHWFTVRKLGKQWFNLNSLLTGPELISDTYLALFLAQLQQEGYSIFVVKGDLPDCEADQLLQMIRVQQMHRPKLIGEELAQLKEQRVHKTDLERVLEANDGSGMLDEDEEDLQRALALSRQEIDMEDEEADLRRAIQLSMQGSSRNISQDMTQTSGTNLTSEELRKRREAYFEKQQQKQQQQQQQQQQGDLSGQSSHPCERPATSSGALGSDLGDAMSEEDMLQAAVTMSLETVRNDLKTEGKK
# Summary of the method: as §1
# BAP1 = biological target: T2, BAP1 (UniProt Q92560)
# T2 sequence (whole entry): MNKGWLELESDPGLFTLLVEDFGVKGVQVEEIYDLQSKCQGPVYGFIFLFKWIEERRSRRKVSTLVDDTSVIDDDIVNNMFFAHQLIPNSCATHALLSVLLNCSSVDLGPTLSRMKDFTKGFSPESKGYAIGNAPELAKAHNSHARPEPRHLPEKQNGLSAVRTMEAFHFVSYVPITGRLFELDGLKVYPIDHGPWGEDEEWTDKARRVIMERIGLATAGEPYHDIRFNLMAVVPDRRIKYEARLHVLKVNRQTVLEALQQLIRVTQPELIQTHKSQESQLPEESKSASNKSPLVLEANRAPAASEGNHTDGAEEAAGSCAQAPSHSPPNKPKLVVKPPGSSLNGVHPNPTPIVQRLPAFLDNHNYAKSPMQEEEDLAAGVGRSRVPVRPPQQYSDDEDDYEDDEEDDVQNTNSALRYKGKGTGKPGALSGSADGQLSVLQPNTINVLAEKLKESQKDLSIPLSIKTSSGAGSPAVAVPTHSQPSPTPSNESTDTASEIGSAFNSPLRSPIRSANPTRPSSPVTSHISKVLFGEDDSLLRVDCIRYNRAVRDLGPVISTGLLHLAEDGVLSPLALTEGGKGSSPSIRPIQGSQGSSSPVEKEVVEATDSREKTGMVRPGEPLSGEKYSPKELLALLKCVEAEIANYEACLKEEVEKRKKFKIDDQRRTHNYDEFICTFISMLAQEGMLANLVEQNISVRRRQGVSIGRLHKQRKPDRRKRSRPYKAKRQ
# Summary of the method: as §1
# EIF3F = EIF3F (UniProt O00303)
# Sequence of EIF3F (O00303 whole entry): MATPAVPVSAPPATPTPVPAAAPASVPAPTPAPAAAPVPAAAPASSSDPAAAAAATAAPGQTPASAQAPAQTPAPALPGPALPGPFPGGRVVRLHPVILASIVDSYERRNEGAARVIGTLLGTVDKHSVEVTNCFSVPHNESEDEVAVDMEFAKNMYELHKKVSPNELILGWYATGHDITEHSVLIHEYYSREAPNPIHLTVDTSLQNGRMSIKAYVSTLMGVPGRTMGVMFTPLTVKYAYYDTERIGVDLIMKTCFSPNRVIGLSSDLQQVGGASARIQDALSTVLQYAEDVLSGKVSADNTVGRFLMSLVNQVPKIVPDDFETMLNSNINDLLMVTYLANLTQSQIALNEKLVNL
# Summary of the method: as §1
# EIF3H = EIF3H (UniProt O15372)
# Sequence of EIF3H (O15372 whole entry): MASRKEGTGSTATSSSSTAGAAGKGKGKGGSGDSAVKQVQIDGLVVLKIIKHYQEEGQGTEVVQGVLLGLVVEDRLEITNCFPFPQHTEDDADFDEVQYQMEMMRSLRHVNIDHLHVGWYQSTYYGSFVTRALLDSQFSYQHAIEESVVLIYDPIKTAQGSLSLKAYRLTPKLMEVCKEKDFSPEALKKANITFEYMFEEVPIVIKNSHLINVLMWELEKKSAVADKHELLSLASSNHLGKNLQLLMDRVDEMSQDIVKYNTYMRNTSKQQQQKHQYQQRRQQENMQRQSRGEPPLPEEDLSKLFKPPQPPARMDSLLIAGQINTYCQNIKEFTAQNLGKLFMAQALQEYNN
# Summary of the method: as §1
# FAM105A = biological target: T3, FAM105A (UniProt Q9NUU6)
# T3 sequence (whole entry): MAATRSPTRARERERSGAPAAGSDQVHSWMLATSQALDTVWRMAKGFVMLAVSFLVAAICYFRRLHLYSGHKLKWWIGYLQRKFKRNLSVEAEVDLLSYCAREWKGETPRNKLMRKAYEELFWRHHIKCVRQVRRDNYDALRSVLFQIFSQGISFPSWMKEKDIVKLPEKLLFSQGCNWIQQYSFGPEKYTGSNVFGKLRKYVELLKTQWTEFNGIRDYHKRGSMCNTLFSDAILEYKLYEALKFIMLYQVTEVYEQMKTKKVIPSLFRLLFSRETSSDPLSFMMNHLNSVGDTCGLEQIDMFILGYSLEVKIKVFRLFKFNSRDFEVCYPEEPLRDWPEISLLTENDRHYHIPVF
# Summary of the method: as §1
# OTUB1 = OTUB1 (UniProt Q96FW1)
# Sequence of OTUB1 (Q96FW1 whole entry): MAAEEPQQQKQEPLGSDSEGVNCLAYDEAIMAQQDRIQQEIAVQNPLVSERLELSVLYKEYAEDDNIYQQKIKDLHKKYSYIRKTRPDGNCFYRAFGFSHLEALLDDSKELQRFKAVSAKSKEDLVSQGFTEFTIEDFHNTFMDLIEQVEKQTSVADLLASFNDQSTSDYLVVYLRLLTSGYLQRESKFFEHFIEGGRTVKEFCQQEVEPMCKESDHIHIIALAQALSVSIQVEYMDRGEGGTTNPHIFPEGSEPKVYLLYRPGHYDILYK
# Summary of the method: as §1
# OTUD4 = biological target: T4, OTUD4 (UniProt Q01804)
# T4 sequence (whole entry): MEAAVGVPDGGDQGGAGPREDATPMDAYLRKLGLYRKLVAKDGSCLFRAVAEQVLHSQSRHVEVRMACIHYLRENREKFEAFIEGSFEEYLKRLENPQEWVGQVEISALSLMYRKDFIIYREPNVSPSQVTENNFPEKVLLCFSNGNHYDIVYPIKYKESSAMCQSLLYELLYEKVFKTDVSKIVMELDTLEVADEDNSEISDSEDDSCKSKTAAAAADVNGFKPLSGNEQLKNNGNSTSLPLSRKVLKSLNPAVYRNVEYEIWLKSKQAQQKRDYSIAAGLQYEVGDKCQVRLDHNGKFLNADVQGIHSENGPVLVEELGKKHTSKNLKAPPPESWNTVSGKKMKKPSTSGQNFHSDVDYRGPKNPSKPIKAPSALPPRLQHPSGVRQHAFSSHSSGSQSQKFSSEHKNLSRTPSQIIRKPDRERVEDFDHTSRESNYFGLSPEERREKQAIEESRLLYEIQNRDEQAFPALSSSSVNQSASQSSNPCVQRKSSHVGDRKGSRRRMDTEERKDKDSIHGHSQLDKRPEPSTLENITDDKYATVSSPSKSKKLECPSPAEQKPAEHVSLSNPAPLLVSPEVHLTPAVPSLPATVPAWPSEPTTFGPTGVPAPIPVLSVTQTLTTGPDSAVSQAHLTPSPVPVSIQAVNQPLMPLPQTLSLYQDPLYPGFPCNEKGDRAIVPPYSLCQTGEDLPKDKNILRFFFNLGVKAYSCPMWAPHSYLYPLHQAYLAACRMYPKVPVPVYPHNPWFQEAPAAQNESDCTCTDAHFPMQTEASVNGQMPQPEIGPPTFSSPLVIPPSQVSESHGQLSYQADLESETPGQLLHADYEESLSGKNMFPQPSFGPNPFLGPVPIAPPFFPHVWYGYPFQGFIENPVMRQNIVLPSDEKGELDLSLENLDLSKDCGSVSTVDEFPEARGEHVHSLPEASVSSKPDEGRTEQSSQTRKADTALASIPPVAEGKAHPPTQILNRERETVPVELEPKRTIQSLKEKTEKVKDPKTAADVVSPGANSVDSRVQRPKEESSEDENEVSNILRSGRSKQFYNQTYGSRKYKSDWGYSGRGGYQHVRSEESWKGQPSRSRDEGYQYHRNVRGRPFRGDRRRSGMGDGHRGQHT
# Summary of the method: as §1
# OTUD5 = biological target: T5, OTUD5 (UniProt Q96G74)
# T5 sequence (whole entry): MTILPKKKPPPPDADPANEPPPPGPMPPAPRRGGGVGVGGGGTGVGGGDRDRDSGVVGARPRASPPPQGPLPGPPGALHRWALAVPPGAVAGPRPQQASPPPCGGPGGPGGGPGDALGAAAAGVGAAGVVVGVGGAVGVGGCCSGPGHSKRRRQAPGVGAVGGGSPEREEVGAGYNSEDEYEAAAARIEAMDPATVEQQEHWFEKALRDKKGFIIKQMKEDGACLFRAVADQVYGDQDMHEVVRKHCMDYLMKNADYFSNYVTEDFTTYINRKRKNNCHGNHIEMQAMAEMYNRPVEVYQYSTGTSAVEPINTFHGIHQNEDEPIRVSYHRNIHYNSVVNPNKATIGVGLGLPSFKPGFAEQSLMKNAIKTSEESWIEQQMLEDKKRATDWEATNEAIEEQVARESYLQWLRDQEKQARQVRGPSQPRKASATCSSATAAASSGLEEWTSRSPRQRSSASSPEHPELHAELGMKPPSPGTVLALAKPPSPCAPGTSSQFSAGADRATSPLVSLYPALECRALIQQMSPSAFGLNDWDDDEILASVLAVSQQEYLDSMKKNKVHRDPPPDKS
# Summary of the method: as §1
structure (smiles),measurement,setting,value
O=C(CCl)NCc1ccc(Cl)cc1,log2 ratio of Biotin-Ahx-Ub-VS probe labelling,ALG13,0.0638
same,log2 ratio of Biotin-Ahx-Ub-VS probe labelling,ATXN3,-0.168
same,log2 ratio of Biotin-Ahx-Ub-VS probe labelling,BAP1,-2.74 (active)
same,log2 ratio of Biotin-Ahx-Ub-VS probe labelling,EIF3F,0.0714
same,log2 ratio of Biotin-Ahx-Ub-VS probe labelling,EIF3H,-0.105
same,log2 ratio of Biotin-Ahx-Ub-VS probe labelling,FAM105A,-0.347
same,log2 ratio of Biotin-Ahx-Ub-VS probe labelling,OTUB1,0.0283
same,log2 ratio of Biotin-Ahx-Ub-VS probe labelling,OTUD4,0.0745
same,log2 ratio of Biotin-Ahx-Ub-VS probe labelling,OTUD5,-0.00631
